About 2,700 (4%) of roughly 68,000 compounds showed an effect of 50% or more. Shown is part of a subset that was picked to be rich in strong results.
test system: Plasmodium berghei; test: Screen against P. berghei liver stage (PbLuc), transformed with Luciferase, at 2uM; type: functional, HepG2; conditions: tested at 2 uM

SMILES | INHIBITION [%]
CN(CCc1ccccn1)c1cc(N2CCCCC2)ncn1 | 26.74
Cc1ccc(Cn2nc(C)c3c(C(=O)O)c(Cl)c(C4CC4)nc32)cc1 | 26.11
OCc1ccc(-c2c(-c3ccccc3)ncn2CCN2CCOCC2)o1 | -23.34
Cc1ccc(N2CC3(COCCN(Cc4nccs4)C3)OCC2=O)s1 (stereo not drawn) | 58
CCC(CC)c1cc(CNC(=O)N2CCOCC2CC)on1 (stereo not drawn) | -8.83
COC[C@@]12CCO[C@@H]1CCN(C(=O)COc1ccc(C)cc1)C2 | -42.87
O=C(CCn1ncc2c(Cl)cccc21)NCC1CC1 | 20.8
Cc1cccc(CN2CCc3onc(CO)c3C2)n1 | 52.12
Cc1cc(C)n(CCNCc2cc(-c3ccccc3)c[nH]c2=O)n1 | 24.26
N[C@H]1CN(C(=O)c2ccc(Cl)cc2F)C[C@@H]1C1CC1 | 19.54
O=C1N(c2cccnc2)CCC12CCCN(Cc1ccoc1)C2 (stereo not drawn) | 16.39
CCOC(C)c1noc(CN(C)C(=O)c2ccncc2)n1 (stereo not drawn) | 20.14
O=C(COc1cccc(Cl)c1)N1CCOCC(O)(CN2CCCC2)C1 (stereo not drawn) | 52.1
Cc1cccc(-n2nc(CC(C)C)nc2CCC(=O)N(C)C)c1 | 8.13
CCn1cc(C(=O)N2CCCC(c3noc(C)n3)C2)cn1 (stereo not drawn) | 31.46
CC(NC(=O)N1CCN(c2cccs2)CC1)c1ccc(C#N)cc1 (stereo not drawn) | 16.79
COc1ccc2c3c1CN(C(C)=O)CC3=CC(C)(C)CO2 | 22.01
Cc1cc(CN2Cc3ccccc3CC2c2nnc(C)o2)on1 (stereo not drawn) | 21.91
CC(C)CNC(=O)Nc1ccc(CN2CCOC2=O)cc1 | -15.92
CN(CCCOc1ccc(F)cc1)S(=O)(=O)c1cnn(C)c1 | -6.65
Cc1nonc1CN(C)Cc1nc(-c2cccc(F)c2F)oc1C | -25.82
CCn1c(C2CCN(C(=O)c3ccc4cc[nH]c4c3)CC2)n[nH]c1=O | -9.71
O=C(c1ccc(-n2cnnc2)cc1Cl)N1CCCC2(CCNC2)C1 (stereo not drawn) | 57.75
Cc1ccccc1C(CC(=O)NCc1nnc(N)s1)c1ccccc1 (stereo not drawn) | 9.13
CN1Cc2nc[nH]c2C[C@H]1C(=O)NC1CCCCC1 | 60.6
CCc1ccc(S(=O)(=O)Nc2ccncc2)s1 | -13.03

SMILES | INHIBITION [%]
O=C(Cc1ccsc1)NCCc1ccoc1 | 42.8
O=c1c(Cc2ccc(Cl)cc2Cl)c(O)ccn1CC1CC1 | 31.56
COc1c(CNC2CCOc3ccccc32)c(C)nn1C (stereo not drawn) | 64.08
FC(F)(F)c1cccc(OC2CCN(Cc3c[nH]cn3)CC2)c1 | -6.65
O=C(CCOCC(F)(F)F)N1CCCC(n2ccnc2)C1 (stereo not drawn) | 2.21
Cc1nnc(CNC(C)c2cc(C)c(F)c(C)c2)s1 (stereo not drawn) | 31.51
CC(C)c1nn(C)c(N(C)C)c1CNCC(O)c1ccccc1F (stereo not drawn) | 78.51
Nc1cc(N2CCCC(COc3ccc(F)cc3)C2)nc(N)n1 (stereo not drawn) | 17.48
CC(=O)N1CC2(CCNCC2)c2cc(Cl)ccc21 | 62.25
Cc1nc(C2CCCN2C(=O)Cc2ccc(F)cc2)nc(O)c1C (stereo not drawn) | 46.57
COc1ccc2[nH]c3c(c2c1)CN(c1cc(NCCO)nc(N)n1)CC3 | 13.24
OC(CN1CCN(Cc2cccnc2)CC1)c1cccs1 (stereo not drawn) | -11.22
Cc1ncc(S(C)(=O)=O)c(N(C)CCCc2cnn(C)c2)n1 | 13.95
COCCN1C[C@H]2[C@@H](C1)N(C(=O)CCc1ccccc1)CC[C@H]2OC | 25.02
COC(=O)C(NC(=O)CC(C)C)c1cc(F)ccc1F (stereo not drawn) | 29.12
Cc1occc1C(=O)N1CCCC2(CCN(CCN3CCCC3)C2=O)C1 (stereo not drawn) | -15.36
CC(C(=O)Nc1ccnn1C(C)C)N1CCc2nn(C)c(=O)cc2C1 (stereo not drawn) | -15.38
COc1ccc(N2CCC(N3C[C@H](NC(C)=O)[C@@H](C(C)C)C3)CC2)cc1 | 55.36
O=C(c1ccc[nH]1)N1CCCC2(CCN(c3ccsc3)C2=O)C1 (stereo not drawn) | 26.92
Brc1cnc(NCCCOC2CCOCC2)nc1 | 21
CC(C)n1nc(Cn2cccc2)c2c1CN(Cc1ccoc1)C2 | 51.4
COc1cc(Cl)ccc1C(=O)NCc1n[nH]c(C)n1 | 29.39
CCNC(=O)[C@@H]1C[C@H](NC(=O)Cn2ccnc2)CN1Cc1ccsc1 | -35.46
CC(C)N1CCc2c(c(COc3cccnc3)nn2CC2CC2)C1 | -0.59
CC(C)OCc1cccc(CNc2cnn(C)c(=O)c2Cl)c1 | 4.18
CC1(C)CN(C(=O)c2ccc3nncn3c2)CCS1 | -17.04

SMILES | INHIBITION [%]
CN(C)c1ccc(C(=O)NCc2cccnc2-n2cncn2)cc1F | 20.19
CNC(=O)c1cc2c(nc1NCC(C)C)CCN(C)CC2 | 20.21
CCc1nnc2n1CCN(C(=O)c1cc3ccc(C)cc3[nH]1)C2 | 58.05
CCN1CC2(CC1=O)CN(C(C)=O)CCN(S(=O)(=O)CC)C2 (stereo not drawn) | -161.57
CCS(=O)(=O)c1ccccc1N1CCC(NC(=O)NC2CCCC2)CC1 | 64.71
COCC1CCCN(C(=O)c2ccccc2NCc2cccnc2)C1 (stereo not drawn) | 22.39
O=C(NCc1ccco1)C1CCCN1Cc1nc(-c2ccco2)no1 (stereo not drawn) | -43.47
Cc1nnsc1C(=O)N1CC[C@H](c2ccccc2)[C@@H]2[C@H]1CCCCN2C | 22.81
Cc1ccccc1OCC(=O)NCC(c1ccc(N(C)C)cc1)N(C)C (stereo not drawn) | 36.6
CCCOc1cc(C)ccc1NC(=O)N(C)C | -59.32
Cc1nc(COCc2cnc3n2CCN(CC2CCC2)C3C)cs1 (stereo not drawn) | 25.35
COCCN(CC(F)F)c1cc(C(F)(F)F)nc2ncnn12 | 25.81
CCCN1CCN(Cc2nccn2CC)C(C)C1 (stereo not drawn) | 16.97
c1coc(CN2CCn3c(CN4CCOCC4)nnc3C2)c1 | 8.99
Cc1cnn(CC2CCCN2C(=O)CCc2ccc3c(c2)OCO3)c1 (stereo not drawn) | -26.45
CC(C)N1CCC(CC(=O)NCCc2cc(O)ncn2)CC1 | 60.59
Cc1ccc(CN2CCCn3nnc(COCCN(C)C)c3C2)s1 | 23.14
c1ncn(CCNC2CCCN(Cc3noc(C4CC4)n3)C2)n1 (stereo not drawn) | 54.29
Cc1ccc(-c2cc(N)c(=O)n(CC(=O)NCC3CC3)n2)s1 | 36.17
Cn1cccc(NC(=O)N2CCC(COCc3ccccc3)C2)c1=O (stereo not drawn) | -5.79
Cc1cc(CN2CCN(C(=O)NCc3c(C)noc3C)CC2)on1 | 70.27
c1ncc(-c2cn(CCSc3cnn[nH]3)nn2)cn1 | 70.58
Cc1cc(C)c(CNC(=O)Cc2ccc3c(c2)CCCC3)c(=O)[nH]1 | 4.18
CN(C(=O)c1cccc(C#N)c1)c1nnc(C2CCOC2)s1 (stereo not drawn) | 53.95
CCOCC(O)CN1CCN(C(=O)c2ccccc2Cl)CC1 (stereo not drawn) | -45.23
CC(C)NC(=O)c1cc2c(c3ccccc3n2C)n1C(=O)N(C)C | 9.21

SMILES | INHIBITION [%]
Fc1ccc(CN2CCCC(c3cc4ncccc4[nH]3)C2)cc1 (stereo not drawn) | -6.41
Nc1cc2c(nn1)CCN(C(=O)c1csc(-c3ccccc3)n1)C2 | 29.13
C[C@H]1C[C@H]2CN(C(=O)CCc3ccccc3)CC[C@H]2O1 | 65.32
CNS(=O)(=O)Cc1cccc(CNc2ccc(C#N)cn2)c1 | 19.12
CC(C)Oc1cc(N2CCC(N3CCC(O)CC3)CC2)nc(N)n1 | 2.39
Cn1c(CCNC(=O)C2CCCN(C3CCOCC3)C2)n[nH]c1=O (stereo not drawn) | -36.65
Cc1cccc(S(=O)(=O)N2CSCC2C(=O)NC(C)(C)C)c1 (stereo not drawn) | 55.18
CN(CCOc1ccc(C#N)cc1)CC1CCS(=O)(=O)C1 (stereo not drawn) | 14.59
CCc1cc(NCCNc2ccncc2C)n2nc(C)c(C)c2n1 | -7.77
COc1cccc(-c2n[nH]cc2-c2nc(CC3CCN(C)CC3)no2)c1 | 38.67
COc1ccc(OC)c(CN2CCN(Cc3cscn3)CC2)c1 | 1.3
Cc1noc([C@H]2C[C@H]3OCC[C@H]3N(Cc3cccs3)C2)n1 | -27.21
CCc1nnc(NC(=O)c2c3c(nn2C2CCS(=O)(=O)C2)CCC3)s1 (stereo not drawn) | 58.53
CNc1nc(C(=O)NCC2CCOc3ccccc3C2)cs1 (stereo not drawn) | 76.82
O=C(Cc1ccc(S(=O)(=O)C(F)F)cc1)N1CCCC1 | 33.7
CCn1nc(C)c(CN(CCOC)C(=O)c2cnc(C)nc2O)c1C | 48.68
COc1ccc(CC(=O)N2CC[C@@H]3[C@H](CC2)N(C)CCS3(=O)=O)cc1 | 24.64
CSc1nnc(C2CCN(C(=O)N3CCCC3)CC2)n1C | 5.83
CS(=O)(=O)c1cccc(S(=O)(=O)NC(=O)CC2CCCC2)c1 | 63.54
CC(C)c1nc(CN2CCc3onc(-c4cccc(F)c4)c3C2)no1 | -18.57
CCn1nc(C(=O)N2CCNCC2C(=O)Nc2ccc(C)nc2)cc1C (stereo not drawn) | 3.82
O=C(COCc1ccccc1)N1CCCC1c1noc(C2CC2)n1 (stereo not drawn) | 37.68
CCCC(NC(=O)c1cc(C2CC2)[nH]n1)c1nnc2ccccn12 (stereo not drawn) | 19.42
CC(C)CN1CCNC(=O)C12CCN(S(=O)(=O)c1ccc(F)cc1)CC2 | 55.66
O=C(c1cc2c(s1)CCC2)N1CCCC1Cn1cccn1 (stereo not drawn) | 17.39

Reference: ChEMBL document CHEMBL4513216, “Probing the Open Global Health Chemical Diversity Library for Multistage-Active Starting Points for Next-Generation Antimalarials” (ACS Infect Dis, 2020)
